{
  "source": "the antibiotic and cytotoxicity screens of Wong et al. (2023)",
  "note": "About 1,500 (3.8%) of roughly 39,000 compounds were called active. The sample holds actives, similar compounds and a random draw of the others, so the mix is not that of the screen.",
  "data": [
    {"tested_on": "HSkMC (human skeletal muscle cells)", "test": "cytotoxicity call (relative viability < 0.9)", "conditions": "10 µM", "values": [
      {"smiles": "CC1(C)OC2CC3C4CCC5=CC(=O)C=CC5(C)C4C(O)CC3(C)C2(C(=O)CO)O1", "note": "(stereo not given)", "cytotoxicity call": "inactive"},
      {"smiles": "O=C1[C@@H]2[C@@H](C(=O)N1CCO)[C@@H]1C=C[C@@H]2C1", "cytotoxicity call": "inactive"},
      {"smiles": "NC1CCN(c2cccc(Cl)n2)CC1", "cytotoxicity call": "inactive"},
      {"smiles": "C[C@@H]1CCCCO[C@@H](CN(C)Cc2ccc(Cl)c(Cl)c2)[C@@H](C)CN([C@H](C)CO)C(=O)c2cc(NS(=O)(=O)c3ccccc3)ccc2O1", "cytotoxicity call": "inactive"},
      {"smiles": "C[C@@H]1CN([C@@H](C)CO)C(=O)c2cc(NC(=O)Nc3ccc4c(c3)OCO4)ccc2O[C@@H](C)CCCCO[C@H]1CN(C)Cc1ccc(C(F)(F)F)cc1", "cytotoxicity call": "inactive"},
      {"smiles": "C[C@H]1CN([C@@H](C)CO)C(=O)Cc2cc(NC(=O)Nc3cccc(C(F)(F)F)c3)ccc2O[C@H]1CN(C)S(=O)(=O)c1ccc(Cl)cc1", "cytotoxicity call": "active"},
      {"smiles": "C[C@@H]1CN([C@@H](C)CO)C(=O)c2cc(NC(=O)Nc3ccc(C(F)(F)F)cc3)ccc2O[C@@H](C)CCCCO[C@@H]1CN(C)Cc1ccc(C(F)(F)F)cc1", "cytotoxicity call": "inactive"},
      {"smiles": "C[C@@H]1CCCCO[C@H](CN(C)C(=O)CCC(F)(F)F)[C@H](C)CN([C@H](C)CO)C(=O)c2cc(NC(=O)CCC(F)(F)F)ccc2O1", "cytotoxicity call": "inactive"},
      {"smiles": "c1ccc(Nc2ncnc3sc(-c4ccccc4)cc23)cc1", "cytotoxicity call": "inactive"},
      {"smiles": "C[C@H]1CN([C@@H](C)CO)C(=O)c2cc(NC(=O)CCC(F)(F)F)ccc2O[C@@H]1CN(C)C(=O)Nc1ccc(C(F)(F)F)cc1", "cytotoxicity call": "inactive"},
      {"smiles": "CSC1=NN(C)c2cnn(C)c(=O)c2S1", "cytotoxicity call": "inactive"},
      {"smiles": "C[C@@H]1CN([C@@H](C)CO)C(=O)c2cc(NS(=O)(=O)c3ccc(F)cc3)ccc2O[C@@H](C)CCCCO[C@@H]1CN(C)Cc1ccc(C(=O)O)cc1", "cytotoxicity call": "inactive"},
      {"smiles": "C[C@H](CO)N1C[C@H](C)[C@@H](CN(C)Cc2ccc(Cl)c(Cl)c2)Oc2ccc(NS(=O)(=O)c3ccc(F)cc3)cc2C1=O", "cytotoxicity call": "inactive"},
      {"smiles": "Cc1ccc(S(=O)(=O)N(C)C[C@@H]2OCCCC[C@@H](C)Oc3ccc(NS(=O)(=O)c4ccc(F)cc4)cc3C(=O)N([C@H](C)CO)C[C@H]2C)cc1", "cytotoxicity call": "active"},
      {"smiles": "CC(C)NC(=O)N(C)C[C@H]1Oc2ccc(NC(=O)CCN3CCOCC3)cc2CC(=O)N([C@@H](C)CO)C[C@@H]1C", "cytotoxicity call": "inactive"},
      {"smiles": "C[C@@H]1CN([C@H](C)CO)C(=O)c2cc(NC(=O)Nc3ccc(C(F)(F)F)cc3)ccc2O[C@@H]1CN(C)S(=O)(=O)c1ccc(Cl)cc1", "cytotoxicity call": "active"},
      {"smiles": "CN1C(=O)c2cc(NC(=O)c3cccs3)ccc2OC[C@H]2O[C@@H](CC(=O)NCC(F)(F)F)CC[C@H]21", "cytotoxicity call": "inactive"},
      {"smiles": "O=C(c1ccc(Cl)cc1)n1c2ccccc2c2ccccc21", "cytotoxicity call": "inactive"},
      {"smiles": "Cc1cc(NC(=O)CCCC(=O)O)n(C)n1", "cytotoxicity call": "inactive"},
      {"smiles": "CC(C)(C)CC(C)(C)c1cc(Cc2cc(C(C)(C)CC(C)(C)C)cc(-n3nc4ccccc4n3)c2O)c(O)c(-n2nc3ccccc3n2)c1", "note": "[listing 2 of 2 here]", "cytotoxicity call": "inactive"},
      {"smiles": "O=C(C[C@H]1C[C@@H]2c3cc(NC(=O)Nc4ccc(C(F)(F)F)cc4)ccc3O[C@@H]2[C@H](CO)O1)NCc1cc(F)ccc1F", "cytotoxicity call": "inactive"},
      {"smiles": "C[C@H]1CN([C@@H](C)CO)C(=O)c2cc(NC(=O)Nc3cccc4ccccc34)ccc2O[C@H]1CN(C)Cc1ccc(-c2ccccc2)cc1", "cytotoxicity call": "inactive"},
      {"smiles": "C[C@H]1CN([C@@H](C)CO)C(=O)c2cc(NC(=O)NC3CCCCC3)ccc2O[C@@H]1CN(C)Cc1ccc(-c2ccccc2)cc1", "cytotoxicity call": "inactive"},
      {"smiles": "C[C@@H]1CN([C@@H](C)CO)C(=O)c2cc(NC(=O)Nc3ccccc3)ccc2O[C@@H](C)CCCCO[C@H]1CN(C)Cc1ccc(C(F)(F)F)cc1", "cytotoxicity call": "active"},
      {"smiles": "C[C@@H]1CN([C@@H](C)CO)C(=O)c2cc(NC(=O)c3ccccc3)ccc2O[C@@H](C)CCCCO[C@@H]1CN(C)S(=O)(=O)c1ccc(F)cc1", "cytotoxicity call": "inactive"},
      {"smiles": "COCC(=O)Nc1ccc2c(c1)C(=O)N(C)[C@H]1CC[C@@H](CC(=O)NCc3ccccc3Cl)O[C@@H]1CO2", "cytotoxicity call": "inactive"},
      {"smiles": "Cc1ccc(S(=O)(=O)N(C)C[C@@H]2OCCCC[C@@H](C)Oc3ccc(NS(C)(=O)=O)cc3C(=O)N([C@@H](C)CO)C[C@H]2C)cc1", "cytotoxicity call": "inactive"},
      {"smiles": "CCCC(=O)Nc1ccc2c(c1)C(=O)N(C)C[C@@H](OC)[C@@H](C)CN(Cc1ccc(-c3ccccn3)cc1)[C@@H](C)CO2", "cytotoxicity call": "inactive"},
      {"smiles": "C[C@H](CO)N1C[C@H](C)[C@H](CN(C)CC2CCOCC2)Oc2cc(C#Cc3ccccc3F)ccc2S1(=O)=O", "cytotoxicity call": "inactive"},
      {"smiles": "C[C@H](CO)N1C[C@H](C)[C@@H](CN(C)Cc2ccc(Cl)c(Cl)c2)Oc2ccc(NC(=O)Cc3cn(C)c4ccccc34)cc2CC1=O", "cytotoxicity call": "inactive"},
      {"smiles": "CC[C@@H]1COCCC(=O)N1", "cytotoxicity call": "inactive"},
      {"smiles": "C[C@H]1CN([C@@H](C)CO)C(=O)c2cccc(NC(=O)CCCCCC(=O)Nc3ccccc3N)c2O[C@H]1CN(C)Cc1ccc(Cl)c(Cl)c1", "cytotoxicity call": "active"},
      {"smiles": "CCCCNc1ccccc1", "cytotoxicity call": "inactive"},
      {"smiles": "COc1ccc([Si](C)(C)[C@@H]2[C@@H](CC(=O)N3Cc4ccccc4C[C@H]3CO)O[C@]3(C(=O)N(Cc4ccc(I)cc4)c4ccccc43)[C@H]2C)cc1", "cytotoxicity call": "inactive"},
      {"smiles": "CNCC(=O)O", "cytotoxicity call": "inactive"},
      {"smiles": "CCC(=O)Nc1ccc2c(c1)OC[C@H](C)N(C(=O)CN1CCOCC1)C[C@@H](C)[C@H](OC)CN(C)C2=O", "cytotoxicity call": "inactive"},
      {"smiles": "CC(C)(C)CC(C)(C)c1cc(Cc2cc(C(C)(C)CC(C)(C)C)cc(-n3nc4ccccc4n3)c2O)c(O)c(-n2nc3ccccc3n2)c1", "note": "[listing 1 of 2 here]", "cytotoxicity call": "inactive"},
      {"smiles": "C/C(=C\\CC[C@@H](C)[C@H]1C[C@@H](O)[C@@]2(C)[C@H]3CC[C@H]4C(C)(C)[C@@H](O[C@@H]5O[C@@H](CO[C@H]6OC[C@@H](O)[C@@H](O)[C@@H]6O)[C@@H](O)[C@@H](O)[C@@H]5O)CC[C@@]45C[C@@]35C[C@@H](O)[C@]12C)C(=O)O[C@H]1O[C@@H](CO)[C@@H](O)[C@@H](O)[C@@H]1O", "cytotoxicity call": "inactive"},
      {"smiles": "C[C@H]1CN([C@@H](C)CO)C(=O)c2cc(NS(=O)(=O)c3ccc(F)cc3)ccc2O[C@@H]1CN(C)Cc1ccc(Oc2ccccc2)cc1", "cytotoxicity call": "inactive"},
      {"smiles": "CC=C(C)C(=O)OC1C(OC(C)=O)C2(CO)C(O)CC3(C)C(=CCC4C5(C)CCC(OC6OC(C(=O)O)C(OC7OC(CO)C(O)C(O)C7O)C(O)C6OC6OC(CO)C(O)C(O)C6O)C(C)(CO)C5CCC43C)C2CC1(C)C", "note": "(stereo not given)", "cytotoxicity call": "active"},
      {"smiles": "C[C@@H]1CCCCO[C@H](CN(C)C(=O)Nc2ccc(C(F)(F)F)cc2)[C@@H](C)CN([C@@H](C)CO)C(=O)c2cc(NC(=O)Nc3ccc(C(F)(F)F)cc3)ccc2O1", "cytotoxicity call": "inactive"},
      {"smiles": "OC[C@H]1O[C@@H](Nc2ccccn2)[C@@H](O)[C@@H](O)[C@@H]1O", "cytotoxicity call": "inactive"},
      {"smiles": "COc1ccc2c3c([nH]c2c1)[C@H](CO)N(C[C@]13CCN(CC1)Cc1cc(on1)-c1ccccc1)C(=O)Nc1ccc(cc1)F", "cytotoxicity call": "active"},
      {"smiles": "Cc1noc(C)c1S(=O)(=O)N(C)C[C@H]1Oc2ccc(NS(=O)(=O)c3ccccc3)cc2C(=O)N([C@@H](C)CO)C[C@H]1C", "cytotoxicity call": "inactive"},
      {"smiles": "COc1ccc(S(=O)(=O)N(C)C[C@H]2OCCCC[C@H](C)Oc3ccc(NC(=O)Nc4ccc(C(F)(F)F)cc4)cc3C(=O)N([C@@H](C)CO)C[C@@H]2C)cc1", "cytotoxicity call": "inactive"},
      {"smiles": "C[C@H]1CN([C@@H](C)CO)C(=O)c2cccc(NS(=O)(=O)c3cccs3)c2O[C@@H]1CN(C)S(=O)(=O)c1cn(C)cn1", "cytotoxicity call": "inactive"},
      {"smiles": "COc1ccc(NC(=O)Nc2ccc3c(c2)C(=O)N([C@@H](C)CO)C[C@@H](C)[C@H](CN(C)S(=O)(=O)c2ccc(Cl)cc2)OCCCC[C@@H](C)O3)cc1", "cytotoxicity call": "inactive"},
      {"smiles": "CN[C@@H]1[C@@H](C)O[C@@H](O[C@H]2[C@H](C)O[C@@H](O[C@@H]3/C(C)=C/C[C@@H]4C[C@@H](C[C@]5(C=C[C@H](C)[C@@H](C(C)C)O5)O4)OC(=O)[C@@H]4C=C(C)[C@@H](O)[C@H]5OC/C(=C\\C=C\\[C@@H]3C)[C@]54O)C[C@@H]2OC)C[C@H]1OC", "cytotoxicity call": "active"},
      {"smiles": "C[C@@H]1CC[C@@]2(OC1)O[C@H]1C[C@H]3[C@H]4C[C@@H](O)[C@H]5C[C@@H](O[C@@H]6O[C@H](CO)[C@H](O[C@@H]7O[C@H](CO)[C@@H](O)[C@H](O[C@@H]8OC[C@@H](O)[C@H](O)[C@H]8O)[C@H]7O[C@@H]7O[C@H](CO)[C@@H](O)[C@H](O)[C@H]7O)[C@H](O)[C@H]6O)CC[C@]5(C)[C@@H]4CC[C@]3(C)[C@H]1[C@@H]2C", "cytotoxicity call": "active"},
      {"smiles": "C[C@H]1CN([C@@H](C)CO)C(=O)c2cccc(NC(=O)Nc3ccc(C(F)(F)F)cc3)c2O[C@@H]1CN(C)C(=O)NC1CCCCC1", "cytotoxicity call": "active"},
      {"smiles": "O=C(O)/C=C\\C(=O)Nc1cccc(C(=O)O)c1", "cytotoxicity call": "inactive"},
      {"smiles": "COc1ccc(NC(=O)Nc2ccc3c(c2)C(=O)N([C@@H](C)CO)C[C@H](C)[C@H](CN(C)CC2CCCCC2)OCCCC[C@H](C)O3)cc1", "cytotoxicity call": "inactive"},
      {"smiles": "CCC(=O)Nc1ccc2c(c1)OC[C@H](C)N(C(=O)CN1CCOCC1)C[C@@H](C)[C@@H](OC)CN(C)C2=O", "cytotoxicity call": "inactive"},
      {"smiles": "COc1ccc2c3c([nH]c2c1)[C@@H](CO)N(CC1CCCC1)C[C@]13CCN(CC1)C(=O)c1ccc(cc1)F", "cytotoxicity call": "active"},
      {"smiles": "c1ccc(CCNc2ccnc3cc4ccccc4cc23)cc1", "cytotoxicity call": "active"},
      {"smiles": "CC(C)NC(=O)N(C)C[C@H]1Oc2ccc(NC(=O)C3CCCCC3)cc2C(=O)N([C@H](C)CO)C[C@@H]1C", "cytotoxicity call": "inactive"},
      {"smiles": "C[C@H]1CN([C@@H](C)CO)C(=O)c2cc(NC(=O)Nc3ccc4c(c3)OCO4)ccc2O[C@@H]1CN(C)C(=O)Nc1cccc2ccccc12", "cytotoxicity call": "inactive"},
      {"smiles": "CC(C)NC(=O)Nc1ccc2c(c1)CC(=O)N([C@@H](C)CO)C[C@H](C)[C@H](CN(C)C(=O)NC1CCCCC1)O2", "cytotoxicity call": "inactive"},
      {"smiles": "N=C(N)N/N=C1\\CCc2c(C(=N)N)cccc21", "cytotoxicity call": "active"},
      {"smiles": "C[C@@H]1CN([C@H](C)CO)C(=O)c2cc(NS(=O)(=O)c3cccs3)ccc2O[C@@H](C)CCCCO[C@@H]1CN(C)C(=O)c1ccccc1", "cytotoxicity call": "inactive"}
    ]}
  ]
}
